Only some compounds are listed: those with a hit (about 12% of all), similar ones and a draw of the others.
Shiga toxin inh – blocks Shiga toxin action in Vero cells; Vero cells, Shiga toxin protein synthesis inhibition reporter; inhibition, % at 38.7 µM; hit rate 9.2% among 290,000; AID 2315; in the data active means inhibition mostly above about 28%, no sharp cut-off; inactive means mostly below about 43%; further: 0% is about no effect
MARV entry inh – blocks Marburg virus binding to or entry into cells | hit rate 1.8% among 300,000 | Marburg virus pseudotyped entry inhibition, cell reporter | Potency, µM (highest dose often 37.8 µM), for the others: top-dose activity change, negative = inhibition, most hits filed as inhibitors | AID 540276; calls by dose curve; tested in HEK293 cells; further: potency means the concentration at half of the fitted maximal effect; on the % scale 0 is the no-effect control and ±100 the full control effect
LASV entry inh – Lassa virus entry inhibition | Lassa virus pseudotype entry inhibition, cell reporter | Potency, µM (top dose mostly 37.9 µM), inactives show at the top dose activity change, negative = inhibition, hits mostly inhibitors | hit rate 1.2% among 300,000; calls by dose curve; tested in HEK293 cells; further: potency means the concentration at half of the fitted maximal effect; on the % scale 0 is the no-effect control and ±100 the full control effect; nearly all actives have a fitted effect of over 50% in size
CHX counter – affects cycloheximide protein synthesis inhibition readout, counter-screen; AID 2314; cell reporter, cycloheximide protein synthesis inhibition counterscreen; hit rate 12% among 300,000; max response, %; in the data active means max response mostly above about 13%, no sharp cut-off; inactive means mostly below about 14%; further: read at 38.3 µM for the half of the compounds with a filed dose; 0% is about no effect
* = called active by the depositor; ? = inconclusive; . = no result shown; + = active, no number; [ ] = dose if it differs, or a comment.

SMILES	Shiga toxin inh	MARV entry inh	LASV entry inh	CHX counter
C/C(=N\NC(=O)OC(C)(C)C)c1cccc([N+](=O)[O-])c1	29*	?	22%	11
CC(C)(C)c1ccc(OCCn2ccccc2=O)cc1	93*	?	9%	37*
COc1cc(-c2ccccc2)nc(N)n1	77*	?	12µM*	87*
C=C(C)C(=O)Nc1cccc(C2=NOC3(C2)C[C@@H](C(N)=O)N(C(=O)CC(c2ccccc2)c2ccccc2)C3)c1 (stereo partly specified)	-13	.	.	-3
Cc1ccc(CCNc2nc3c(S(=O)(=O)c4ccc(C)cc4)nnn3c3ccsc23)cc1	.	.	14%[46.1 µM]	.
CC(C)C(C)NC(=O)COc1ccc(OCc2ccccc2)cc1 (stereo unspecified)	33	?	-23%	19
CCOc1ccc(NS(=O)(=O)c2cc(NC(=O)c3cccc(C)c3)ccc2Cl)cc1	4	?	16µM*	0
COc1ccc(C(=O)N/N=C(\C)CC(=O)Nc2ccc3c(c2)OCO3)cc1	55*	?	2%	37*
CC(=O)c1cccc(NC(=S)NC(=O)c2ccccc2Br)c1	5	-2%	7%	3
O=C(COc1ccc(Cl)cc1)Nc1ccc2nc(SCC(=O)N3CCOCC3)sc2c1	.	?	11%[46.1 µM]	.
O=C(Nc1ccc(F)cc1)C1CCN(S(=O)(=O)c2cccc3nonc23)CC1	-16	-18%[46.1 µM]	12%	1
C=CCNC(=S)/N=c1/ccccn1CCC	-32	5%	.	-2
CN(C)C(CNC(=S)Nc1ccc(Cl)cc1)c1cccnc1 (stereo unspecified)	-8	3%[46.1 µM]	-8%	-3
O=c1c2ccccc2nnn1CSc1nnc(COc2ccc(Cl)cc2)n1Cc1ccco1	-22	-1%	-21%	-1
Cc1ncc(CSc2nc3ccccc3[nH]2)c(N)n1	9	19%	-21%[14.3 µM]	1
O=C(NCc1nc(-c2ccccc2)cs1)c1ccccc1	30*	?	2%	19*
C(=C\c1nc(N2CCCC2)c2ccccc2n1)/c1ccccc1	-3	7.1µM*	?	1
COc1ccc(S(=O)(=O)N2CCC(C(=O)NCc3ccccc3)CC2)cc1OC	3	19%[46.1 µM]	3%[46.1 µM]	-4
CCOc1cc(/C=N/Nc2ccc(C(=O)O)cc2)ccc1OC(=O)c1ccccc1C	42	.	.	42*
COc1ccc(OCc2nc(-c3ccc(-n4cccc4)cc3)no2)cc1	.	.	-12%[46.1 µM]	.
Cc1ccc2nsnc2c1S(=O)(=O)N(Cc1ccco1)Cc1cc2ccc(C)c(C)c2[nH]c1=O	3	1.6µM*	?	-1
Clc1ccc(Cc2noc(-c3cccs3)n2)cc1	93*	?	1%	53*
N#C/C(=C(/O)c1ccc(-c2cccc([N+](=O)[O-])c2)o1)c1nc2ccccc2s1	53*	-2%[46.1 µM]	9%[46.1 µM]	21
C/C(=N\OC(=O)c1ccc(F)cc1)c1nccs1	53	-3%	14%	47*
CC[C@H](C)[C@H](NC(=O)[C@H](CCC(=O)O)NC(=O)[C@H](CC(N)=O)NC(=O)[C@@H](N)[C@@H](C)O)C(=O)N[C@H](C(=O)N[C@@H](CCC(=O)O)C(=O)N[C@@H](CCC(=O)O)C(=O)N[C@@H](CCC(N)=O)C(=O)N[C@@H](Cc1ccc(O)cc1)C(=O)N[C@H](C(=O)N1CCC[C@H]1C(=O)N[C@@H](CCC(N)=O)C(=O)N[C@@H](CO)C(=O)N[C@@H](CC(C)C)C(=O)N[C@@H](C)C(=O)N[C@H](C(=O)N[C@@H](CC(C)C)C(=O)N[C@@H](CCC(=O)O)C(=O)N[C@@H](CO)C(=O)N[C@H](C(=O)N[C@@H](Cc1ccccc1)C(=O)N[C@@H](CCC(N)=O)C(=O)N[C@@H](CCC(=O)O)C(=O)N[C@@H](CC(C)C)C(=O)NCC(=O)N[C@@H](CCCCN)C(=O)N[C@@H](CC(C)C)C(=O)N[C@H](C(=O)NCC(=O)N1CCC[C@H]1C(=O)N[C@@H](CC(N)=O)C(=O)N[C@@H](CO)C(=O)N[C@@H](CCC(N)=O)C(=O)O)[C@@H](C)O)C(C)C)[C@@H](C)O)[C@@H](C)O)C(C)C	-7	.	.	-3
SMILES	Shiga toxin inh	MARV entry inh	LASV entry inh	CHX counter
Cc1cccc(C(=O)N2CCC(=O)N([C@H](COCc3ccccc3)Cc3ccccc3)CC2)c1	-4	.	.	-2
COc1ccc(/C=C/C(=O)c2ccc[nH]2)c(OC)c1OC	100*	7%	12%	26*
O=C(Cn1nnc(-c2ccc(F)cc2)n1)OCC(=O)c1ccccc1	11	21%[46.1 µM]	1%[46.1 µM]	-1
CCCCNC(=O)c1onc(CCl)c1C(=O)OC	9	.	.	-2
O=C(Cn1cc(C(=O)c2ccco2)c2ccccc21)Nc1ccccc1	5	?	-6%[46.1 µM]	1
Cc1cc(C2=NNC(=NC3CC3)SC2)c(C)n1-c1c(C)n(C)n(-c2ccccc2)c1=O	-9	-18%[46.1 µM]	7%	1
COc1ccc(C)cc1Nc1nc(N)c2ccccc2n1	55*	?	-17%[46.1 µM]	28*
C=CCc1c(C)nc(SCC(=C)C)[nH]c1=O	-13	2%	-8%	-6
CC(C)Cc1nnc(NC(=O)C2CCCC2)s1	44	6%[46.1 µM]	-30%	24*
COC(=O)c1cc2c(n1S(=O)(=O)c1ccc(C)cc1)C(=O)C(=O)c1[nH]cc(C(=O)OCc3ccccc3)c1-2	.	?	2.8µM*	.
O=[N+]([O-])c1ccc(O)c(/C=N\N=C2c3ccccc3-c3ccccc32)c1	6	14µM*	?	7
COc1ccc2[nH]c(=O)c(CN(Cc3cccs3)S(=O)(=O)c3c(C)ccc4nsnc34)cc2c1	-8	?	13µM*	-3
CC(C)CCNC(=O)c1ccc2nc[nH]c2c1	52	9%	10%	24*
Cc1cccc(N2CCN(CCCNc3ncnc4onc(-c5ccc(Cl)cc5)c34)CC2C)c1 (stereo unspecified)	.	.	0%[46.1 µM]	.
O=C1CCC(C(=O)NCCN2C(=O)S/C(=C\c3cccnc3)C2=O)=NN1	-23	?	7%	-2
O=C(N/N=C/c1c[nH]c2ccccc12)c1ccncc1	13	-17%	15%	-1
CNC(=O)c1ccc(NC(=O)Nc2ccccc2)cc1	50*	.	.	30*
CCOc1ccc(CCNC(=O)c2ccc(CS(=O)Cc3ccccc3Cl)o2)cc1 (stereo unspecified)	35	.	.	16*
Cc1ccc2nc(SCn3nnc4ccccc4c3=O)[nH]c2c1	98*	?	?	65*
CNC(=O)NC(=O)COc1ccc2oc3c(c2c1)CCCC3	58*	12%[46.1 µM]	0%	22*
Cc1cc(C)n(-c2nc(NCC(C)O)c3c4c(sc3n2)COC(C)(C)C4)n1 (stereo unspecified)	-5	?	0%	-3
CCOc1ccc2[nH]c3c(N4CCc5ccccc5C4)ncnc3c2c1	14	10µM*	?	8
CC(C)CC(=O)Nc1nc2ccc(S(C)(=O)=O)cc2s1	67*	.	.	17*
COC(=O)c1c(NC(=O)CCCOc2ccccc2C)sc2c1CCC2	.	.	21%[46.1 µM]	.
Cc1cc(C)nc(N/N=C/c2ccccc2OCc2ccc(Cl)cc2)n1	41	?	-1%	13
SMILES	Shiga toxin inh	MARV entry inh	LASV entry inh	CHX counter
COc1ccc(Nc2cc(Cl)nc(N)n2)cc1OC	11	3%[46.1 µM]	-2%[46.1 µM]	13
CCCOC(=O)CSC1=C(C#N)[C@H](c2ccccc2OC)[C@H](C#N)C(=O)N1	.	6%	.	.
COc1ccc(-c2cn3c(n2)sc2cc(C(=O)NCCC4=CCCCC4)ccc23)cc1	.	.	-14%[46.1 µM]	.
C=CCNC(=O)c1cc(-c2ccc3c(c2)OCO3)on1	26	?	?	35*
CC(=O)c1cccc(NC(=O)N(c2ccccc2)c2ccccc2)c1	.	13%	-1%	3
CCOc1ccc(-c2nc(-c3cccnc3)no2)cc1OCC	41	19%	23%	12*
CN(C)CCCNC(=S)N(Cc1cccs1)Cc1cc2cc3c(cc2[nH]c1=O)OCCO3	-13	23µM*	?	0
Cc1ccccc1OCc1nc(-c2ccc(NC(=O)c3cccs3)cc2)no1	154*	?	?	50*
O=C(c1cc2ccccc2oc1=O)N1CCN(c2ccc(F)cc2)CC1	.	13%[46.1 µM]	?	.
O=C(CSCc1ccc([N+](=O)[O-])cc1)N/N=C/c1cccnc1	-5	20%[46.1 µM]	9%	-2
